About 8,800 targets were measured; listed, in parts, are those with a hit and a random draw of the rest. About 0.5% of all pairs of compound and target were hits.
compound: C1=CC2=NC=CN=C2C=C1/C=C/3\C(=O)NC(=O)S3; test: log2 fold change, soluble protein after heating vs DMSO (PISA); higher = thermal stabilisation; K562 lysate, 10 uM; active = over 0.2 and 3.5 SD of the protein, either way, in both replicates (recomputed)
Summary of the method: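 Pellets of K562 cells were dounce-homogenised in PBS pH 7.4 with 1 mM MgCl2, and the crude extract was held at 1 mg/mL protein for a 30 min treatment with 10 μM compound. Aliquots were heated for 3 min over 48°C-58°C and pooled before NP-40 was added to 0.5% at 4°C. The supernatant from 21,000xg for 90 min was quantified by TMTpro 16plex LC-MS/MS with channel sums equalised. Values are reported from duplicates as log-two fold change in thermal stability relative to solvent controls.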

UniProt Q12904, sequence (Q12904 whole entry, looked up): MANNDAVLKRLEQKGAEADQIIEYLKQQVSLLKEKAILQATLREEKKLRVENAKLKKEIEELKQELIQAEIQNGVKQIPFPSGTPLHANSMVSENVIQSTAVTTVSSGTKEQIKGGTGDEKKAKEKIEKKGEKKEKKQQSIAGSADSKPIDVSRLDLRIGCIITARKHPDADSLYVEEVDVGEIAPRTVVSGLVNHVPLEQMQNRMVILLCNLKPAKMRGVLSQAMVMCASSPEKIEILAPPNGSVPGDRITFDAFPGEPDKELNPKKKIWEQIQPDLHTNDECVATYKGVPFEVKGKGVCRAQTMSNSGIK
UniProt Q9BRQ8, sequence (Q9BRQ8 whole entry, looked up): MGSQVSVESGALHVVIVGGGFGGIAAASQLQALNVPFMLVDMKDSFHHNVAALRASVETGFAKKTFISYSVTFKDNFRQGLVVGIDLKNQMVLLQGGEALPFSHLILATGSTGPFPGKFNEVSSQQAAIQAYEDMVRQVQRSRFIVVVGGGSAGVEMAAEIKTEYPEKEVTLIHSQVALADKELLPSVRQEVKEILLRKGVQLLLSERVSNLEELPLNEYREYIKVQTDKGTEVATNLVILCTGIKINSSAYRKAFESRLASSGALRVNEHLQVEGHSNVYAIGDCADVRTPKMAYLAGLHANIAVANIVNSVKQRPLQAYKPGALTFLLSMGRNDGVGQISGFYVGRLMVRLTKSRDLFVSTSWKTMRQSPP
UniProt P27144, sequence (P27144 whole entry, looked up): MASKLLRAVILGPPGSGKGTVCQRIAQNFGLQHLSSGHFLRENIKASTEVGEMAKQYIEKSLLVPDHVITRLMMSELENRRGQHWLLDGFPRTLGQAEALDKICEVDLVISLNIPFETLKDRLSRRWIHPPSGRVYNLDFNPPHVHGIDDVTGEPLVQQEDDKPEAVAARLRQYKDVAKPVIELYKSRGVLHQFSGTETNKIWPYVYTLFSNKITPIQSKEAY
UniProt P05091, sequence (P05091 whole entry, looked up): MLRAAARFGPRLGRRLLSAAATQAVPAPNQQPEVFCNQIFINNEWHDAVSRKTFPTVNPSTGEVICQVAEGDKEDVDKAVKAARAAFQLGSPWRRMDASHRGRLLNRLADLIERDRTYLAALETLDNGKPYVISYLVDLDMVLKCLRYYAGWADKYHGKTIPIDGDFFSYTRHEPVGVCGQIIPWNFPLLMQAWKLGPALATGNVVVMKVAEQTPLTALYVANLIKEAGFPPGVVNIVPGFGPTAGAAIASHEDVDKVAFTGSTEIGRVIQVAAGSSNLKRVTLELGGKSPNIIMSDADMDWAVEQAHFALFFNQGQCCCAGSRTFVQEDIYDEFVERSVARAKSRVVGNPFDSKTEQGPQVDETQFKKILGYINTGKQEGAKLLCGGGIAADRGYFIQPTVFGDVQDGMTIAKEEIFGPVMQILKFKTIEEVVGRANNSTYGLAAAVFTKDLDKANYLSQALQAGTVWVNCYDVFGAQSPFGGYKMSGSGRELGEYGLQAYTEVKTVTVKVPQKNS
UniProt O95870, sequence (O95870 whole entry, looked up): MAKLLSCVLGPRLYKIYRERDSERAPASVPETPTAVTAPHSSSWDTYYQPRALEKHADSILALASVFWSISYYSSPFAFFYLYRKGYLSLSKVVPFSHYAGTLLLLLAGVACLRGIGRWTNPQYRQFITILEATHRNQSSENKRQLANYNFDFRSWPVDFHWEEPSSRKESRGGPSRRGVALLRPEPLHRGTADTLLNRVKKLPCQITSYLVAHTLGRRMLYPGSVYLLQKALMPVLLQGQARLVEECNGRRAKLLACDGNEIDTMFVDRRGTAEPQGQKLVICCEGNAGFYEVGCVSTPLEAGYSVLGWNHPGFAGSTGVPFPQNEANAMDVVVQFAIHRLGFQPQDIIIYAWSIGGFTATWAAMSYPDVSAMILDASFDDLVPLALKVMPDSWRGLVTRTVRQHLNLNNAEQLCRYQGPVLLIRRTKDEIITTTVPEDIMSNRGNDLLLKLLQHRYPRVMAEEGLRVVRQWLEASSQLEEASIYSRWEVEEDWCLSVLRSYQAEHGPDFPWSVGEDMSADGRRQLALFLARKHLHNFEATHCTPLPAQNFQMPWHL
UniProt Q9UPW5, sequence (Q9UPW5 whole entry, looked up): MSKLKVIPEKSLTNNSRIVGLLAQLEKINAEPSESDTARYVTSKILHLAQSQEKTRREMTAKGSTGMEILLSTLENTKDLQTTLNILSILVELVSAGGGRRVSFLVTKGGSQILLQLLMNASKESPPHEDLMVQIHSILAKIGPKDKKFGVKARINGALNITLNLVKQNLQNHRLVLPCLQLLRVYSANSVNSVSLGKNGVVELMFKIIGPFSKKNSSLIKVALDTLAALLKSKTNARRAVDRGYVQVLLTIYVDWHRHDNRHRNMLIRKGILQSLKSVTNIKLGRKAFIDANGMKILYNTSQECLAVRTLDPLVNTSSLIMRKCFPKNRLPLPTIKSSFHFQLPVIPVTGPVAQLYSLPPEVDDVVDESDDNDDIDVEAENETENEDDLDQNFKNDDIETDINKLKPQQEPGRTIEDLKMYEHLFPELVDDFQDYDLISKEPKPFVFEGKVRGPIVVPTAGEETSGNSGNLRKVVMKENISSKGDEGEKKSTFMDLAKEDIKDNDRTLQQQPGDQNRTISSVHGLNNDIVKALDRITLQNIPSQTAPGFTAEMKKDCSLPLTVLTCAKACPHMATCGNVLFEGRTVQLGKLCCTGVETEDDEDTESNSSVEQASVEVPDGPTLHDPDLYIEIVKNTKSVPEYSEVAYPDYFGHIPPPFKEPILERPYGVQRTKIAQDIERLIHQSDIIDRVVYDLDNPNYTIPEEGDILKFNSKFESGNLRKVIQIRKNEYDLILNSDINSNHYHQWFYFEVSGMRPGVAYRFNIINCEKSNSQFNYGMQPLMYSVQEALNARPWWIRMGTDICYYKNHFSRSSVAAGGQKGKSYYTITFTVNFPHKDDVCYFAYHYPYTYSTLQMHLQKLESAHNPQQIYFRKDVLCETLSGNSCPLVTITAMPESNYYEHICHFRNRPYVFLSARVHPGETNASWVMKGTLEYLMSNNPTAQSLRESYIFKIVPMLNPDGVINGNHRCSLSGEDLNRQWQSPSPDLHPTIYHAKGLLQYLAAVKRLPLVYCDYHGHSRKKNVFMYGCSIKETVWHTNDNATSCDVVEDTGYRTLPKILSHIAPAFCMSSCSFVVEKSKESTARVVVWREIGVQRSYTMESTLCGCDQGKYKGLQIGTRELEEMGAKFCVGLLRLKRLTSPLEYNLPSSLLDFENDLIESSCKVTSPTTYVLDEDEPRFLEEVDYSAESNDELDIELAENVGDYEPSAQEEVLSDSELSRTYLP
UniProt Q9UNA0, sequence (Q9UNA0 whole entry, looked up): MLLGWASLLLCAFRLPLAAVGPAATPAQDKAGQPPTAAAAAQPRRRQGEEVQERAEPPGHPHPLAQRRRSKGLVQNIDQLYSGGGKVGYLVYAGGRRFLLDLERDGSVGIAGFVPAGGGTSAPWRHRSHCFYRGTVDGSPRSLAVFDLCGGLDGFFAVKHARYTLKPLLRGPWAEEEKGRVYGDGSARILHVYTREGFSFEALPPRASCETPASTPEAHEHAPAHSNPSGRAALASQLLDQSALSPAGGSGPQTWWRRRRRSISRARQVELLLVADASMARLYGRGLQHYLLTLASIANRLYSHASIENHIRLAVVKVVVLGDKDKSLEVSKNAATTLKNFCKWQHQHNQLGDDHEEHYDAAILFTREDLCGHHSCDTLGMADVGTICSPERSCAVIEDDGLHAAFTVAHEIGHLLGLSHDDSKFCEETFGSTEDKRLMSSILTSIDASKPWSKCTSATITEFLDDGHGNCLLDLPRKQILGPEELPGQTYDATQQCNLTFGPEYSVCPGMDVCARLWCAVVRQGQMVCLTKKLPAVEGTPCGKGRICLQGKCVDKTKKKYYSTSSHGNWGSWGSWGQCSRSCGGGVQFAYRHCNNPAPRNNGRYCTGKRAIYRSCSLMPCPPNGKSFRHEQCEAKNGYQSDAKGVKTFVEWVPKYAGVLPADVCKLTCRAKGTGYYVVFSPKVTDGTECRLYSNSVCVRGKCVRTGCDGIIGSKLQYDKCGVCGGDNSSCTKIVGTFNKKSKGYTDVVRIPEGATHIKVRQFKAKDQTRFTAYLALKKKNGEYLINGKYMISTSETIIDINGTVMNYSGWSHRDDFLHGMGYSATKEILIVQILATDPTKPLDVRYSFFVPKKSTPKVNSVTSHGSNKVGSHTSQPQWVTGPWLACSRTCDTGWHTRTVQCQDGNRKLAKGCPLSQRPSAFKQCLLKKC
UniProt Q562R1, sequence (Q562R1 whole entry, looked up): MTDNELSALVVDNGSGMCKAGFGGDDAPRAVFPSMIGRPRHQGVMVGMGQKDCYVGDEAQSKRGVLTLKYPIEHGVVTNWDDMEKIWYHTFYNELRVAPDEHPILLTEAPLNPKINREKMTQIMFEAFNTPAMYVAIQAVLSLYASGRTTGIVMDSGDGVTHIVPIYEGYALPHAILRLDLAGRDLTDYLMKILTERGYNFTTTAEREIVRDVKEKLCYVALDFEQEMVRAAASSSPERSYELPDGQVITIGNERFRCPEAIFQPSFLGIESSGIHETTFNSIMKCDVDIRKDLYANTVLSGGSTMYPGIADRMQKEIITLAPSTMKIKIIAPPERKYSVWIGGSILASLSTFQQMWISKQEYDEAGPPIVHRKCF
UniProt Q9NXU5, sequence (Q9NXU5 whole entry, looked up): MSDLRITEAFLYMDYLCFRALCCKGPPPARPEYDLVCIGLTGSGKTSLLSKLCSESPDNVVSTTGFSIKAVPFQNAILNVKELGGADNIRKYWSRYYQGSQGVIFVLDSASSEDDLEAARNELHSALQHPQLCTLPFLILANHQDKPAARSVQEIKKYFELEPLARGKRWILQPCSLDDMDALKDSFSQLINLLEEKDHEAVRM
UniProt P40616, sequence (P40616 whole entry, looked up): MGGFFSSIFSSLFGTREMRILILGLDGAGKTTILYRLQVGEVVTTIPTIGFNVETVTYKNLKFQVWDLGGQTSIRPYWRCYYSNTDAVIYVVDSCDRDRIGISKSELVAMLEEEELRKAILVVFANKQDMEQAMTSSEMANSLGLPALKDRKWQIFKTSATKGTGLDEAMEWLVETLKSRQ

log2 fold change, inactive:
ADRM1 (UniProt Q16186) -0.016
ADD1 isoform 3 (UniProt P35611) -0.01
AGGF1 (UniProt Q8N302) -0.077
ANKRD40 (UniProt Q6AI12) 0.232
AIMP1 isoform 2 (UniProt Q12904) -0.03
AMPD3 isoform 4 (UniProt Q01432) -0.072
AGTPBP1 (UniProt Q9UPW5) 0.042
AIFM2 (UniProt Q9BRQ8) -0.117
ARL1 (UniProt P40616) -0.03
ACSL1 (UniProt P33121) 0.051
ACTBL2 (UniProt Q562R1) 0.118
ALG13 (UniProt Q9NP73) -0.048
AGPS (UniProt O00116) 0.019
ARL15 (UniProt Q9NXU5) 0.079
ALDH2 (UniProt P05091) 0.042
ADAM17 (UniProt P78536) -0.023
ABCF2 isoform 2 (UniProt Q9UG63) 0.01
AK4 (UniProt P27144) -0.01
ABCD3 (UniProt P28288) -0.055
ADAMTS5 (UniProt Q9UNA0) -0.046
ABHD16A (UniProt O95870) -0.042
AGO4 (UniProt Q9HCK5) -0.031
ALDH1B1 (UniProt P30837) 0.031

Source: the supplement of paper PMC10849652
